Reference: the supplement of paper PMC10646978
± gives the standard deviation.

Assays:
Details in all cases: modulator concentration 10 µM
[1] = test system: RAW-Dual (murine macrophage reporter line); assay: NF-kB reporter (SEAP) activity fold change vs agonist alone; higher = enhanced NF-kB activity
Method in brief: (§1)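 Overnight stimulation with a PRR agonist followed pre-incubation for 1 hour at 37 °C with compound at 10 μM final. This was done in RAW-Dual murine macrophage reporter cells seeded at 50 000 per well in 384-well plates. NF-κB (SEAP, QUANTI-Blue absorbance at 620 nm) and IRF (Lucia luciferase, QUANTI-Luc luminescence) were read from the supernatant. Each reporter's fold change relative to the mean agonist-only control on the same plate was averaged over replicate plates.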

[2] = test system: RAW-Dual (murine macrophage reporter line); assay: IRF reporter (Lucia luciferase) activity fold change vs agonist alone; higher = enhanced IRF activity
Method in brief: as §1

[3] = test system: RAW-Dual (murine macrophage reporter line); assay: viability score (confluency relative to resting cells, overnight) (fraction); higher = more viable, active = viable (0.7 or more)
Method in brief: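 Confluency was the readout: RAW-Dual macrophages were imaged with IncuCyte after an overnight exposure to compound at 10 μM final. IncuCyte software produced two masks over all imaged wells. The viability score expresses confluency against resting cells, and both masks had to exceed 70% of resting cells for a compound to meet the cutoff.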

[4] = agonist: CpG ODN 1826 0.5 ug/mL

SMILES	NF-kB reporter [1, 4]	NF-kB reporter ([1]; agonist: LPS 0.1 ug/mL)	NF-kB reporter ([1]; agonist: MPLA […])	IRF reporter ([2]; agonist: 3'3'-cGAMP 10 ug/mL)	IRF reporter ([2]; agonist: LPS 0.1 ug/mL)	IRF reporter ([2]; agonist: MPLA […])	viability score [3]
O=[N+]([O-])c1cc(C(F)(F)F)ccc1N1CCN(CC=Cc2ccccc2)CC1	0.915 ± 0.078	1.07 ± 0.099	0.985 ± 0.071	0.976 ± 0.036	1.47 ± 0.24	1.14 ± 0.12	1.01 (active)
CC1Cc2ccccc2N1C(=O)C1CCCN1S(=O)(=O)c1ccc(Cl)cc1 (configuration not stated)	0.835 ± 0.043	0.905 ± 0.12	1.27 ± 0.25	1.01 ± 0.061	1.22 ± 0.18	1.47 ± 0.52	0.97 (active)
CC1(COc2ccc3c(c2)ncn3-c2ccc3cccc(N4CCC(N)CC4)c3n2)COC1	0.379 ± 0.25	0.397 ± 0.099	2.05 ± 0.24	0.0544 ± 0.0038	0.345 ± 0.037	0.339 ± 0.06	0.464 (inactive)
Cl.NCCCC(N)(C(=O)O)C(F)F.O (configuration not stated)	1.06 ± 0.25	1.09 ± 0.065	1.2 ± 0.18	0.922 ± 0.035	1.3 ± 0.15	1.19 ± 0.15	0.994 (active)
COC(=O)C1=C(C)NC(C)=C(C(=O)OCCN2CCN(C(c3ccccc3)c3ccccc3)CC2)C1c1cccc([N+](=O)[O-])c1 (configuration not stated)	0.231 ± 0.038	0.631 ± 0.07	0.89 ± 0.051	0.138 ± 0.0049	0.949 ± 0.11	1.1 ± 0.11	0.966 (active)
COc1ccc(C=NNC(=O)c2ccc(CN3CCOCC3)cc2)cc1[N+](=O)[O-]	1.01 ± 0.085	1.06 ± 0.089	0.961 ± 0.067	1.04 ± 0.039	1.47 ± 0.14	1.28 ± 0.11	0.988 (active)
CC(NC(=O)COc1ccc(C=NNC(=O)c2ccccc2O)cc1)c1ccccc1 (configuration not stated)	1.05 ± 0.13	1.03 ± 0.065	1.02 ± 0.061	0.985 ± 0.028	1.63 ± 0.23	1.2 ± 0.1	1.01 (active)
N=C(N)Nc1nc(-c2ccccc2)c(-c2ccccc2)s1	0.98 ± 0.2	1.23 ± 0.18	1.29 ± 0.1	1.27 ± 0.06	1.26 ± 0.22	1.33 ± 0.19	1 (active)
CC#CCn1c(N2CCCC(N)C2)nc2c1c(=O)n(Cc1nc(C)c3ccccc3n1)c(=O)n2C (configuration not stated)	0.931 ± 0.24	1.08 ± 0.085	0.972 ± 0.065	0.925 ± 0.033	1.23 ± 0.15	1.39 ± 0.13	0.988 (active)
CC(=O)N1CCC(C(=O)NC(Cn2nccn2)c2ccccc2)CC1 (configuration not stated)	0.87 ± 0.05	1.06 ± 0.09	1.05 ± 0.082	1.04 ± 0.051	1.34 ± 0.25	1.56 ± 0.46	0.935 (active)
O=C(NCCO)c1cc(C(=O)NCCO)cc(C(=O)NCCO)c1	0.964 ± 0.065	1.05 ± 0.064	0.923 ± 0.054	0.981 ± 0.043	1.36 ± 0.099	1.18 ± 0.29	1.01 (active)
CC(C)(C)c1cc(CCC(=O)NN)cc(C(C)(C)C)c1O	0.8 ± 0.066	0.816 ± 0.06	0.926 ± 0.096	0.519 ± 0.022	1.15 ± 0.12	1.24 ± 0.2	1.02 (active)
CC(C(=O)O)c1ccc2c(c1)CC(=O)c1ccccc1S2 (configuration not stated)	1.19 ± 0.18	1.19 ± 0.43	0.977 ± 0.06	1.03 ± 0.032	1.26 ± 0.42	1.22 ± 0.13	0.988 (active)
COc1c(Cl)ccc(Cl)c1C(=O)NCc1ccccc1	0.812 ± 0.13	1.01 ± 0.12	1.06 ± 0.11	1.15 ± 0.03	1.25 ± 0.14	1.33 ± 0.25	1 (active)
Cc1ncn(CCNC(=O)Nc2ccc(OC(F)(F)F)cc2)c(=O)c1C	1.14 ± 0.077	1.08 ± 0.088	1.01 ± 0.061	0.901 ± 0.035	1.06 ± 0.05	1.11 ± 0.25	0.998 (active)
Brc1ccc(CN2C3=NCCCN3c3ccccc32)cc1.Cl	0.263 ± 0.023	0.826 ± 0.054	1.34 ± 0.092	0.735 ± 0.089	0.984 ± 0.049	0.905 ± 0.11	0.96 (active)
C/C(=C(\CCOP(=O)(O)O)SC(=O)c1ccccc1)N(C=O)Cc1cnc(C)nc1N [Prestw-654]	1.03 ± 0.19	1.25 ± 0.15	1.1 ± 0.13	0.943 ± 0.031	1.04 ± 0.15	1.28 ± 0.14	0.974 (active)
COC(CNS(=O)(=O)c1ccccc1Cl)c1cccc(F)c1 (configuration not stated)	1.21 ± 0.074	1.04 ± 0.078	1.08 ± 0.038	0.849 ± 0.045	1.03 ± 0.055	0.736 ± 0.12	0.995 (active)
O=C(C=Cc1ccc2c(c1)OCO2)NCc1ccccn1	0.994 ± 0.16	1.08 ± 0.089	0.897 ± 0.069	0.933 ± 0.041	1.27 ± 0.27	1.28 ± 0.15	0.994 (active)
Cc1cnc2c(c1SCC(=O)N1CCc3ccccc31)c(=O)n(C)c(=O)n2C	1.01 ± 0.057	1.22 ± 0.18	0.916 ± 0.069	1.01 ± 0.051	1.17 ± 0.15	1.14 ± 0.25	1.01 (active)
O=C(NC1CCC(Oc2ncc(F)cn2)CC1)c1cccc(F)c1 (configuration not stated)	0.976 ± 0.084	1.01 ± 0.079	0.913 ± 0.079	1.01 ± 0.064	1.08 ± 0.088	1.04 ± 0.27	1.01 (active)
CC(C)(CO)NC(=O)C(c1ccccc1)c1ccccc1	1.24 ± 0.14	0.961 ± 0.086	1 ± 0.041	0.937 ± 0.035	0.991 ± 0.051	0.896 ± 0.095	0.996 (active)
NC(C(=O)O)c1ccccc1F (configuration not stated)	0.928 ± 0.11	0.966 ± 0.11	0.994 ± 0.039	0.939 ± 0.056	0.969 ± 0.053	0.81 ± 0.082	1 (active)
CCCOCCOC(=O)C1=C(C)NC2=C(C(=O)CCC2)C1c1ccc(F)c(F)c1 (configuration not stated)	0.971 ± 0.081	1.07 ± 0.1	0.851 ± 0.07	1.09 ± 0.042	1.41 ± 0.1	1.2 ± 0.12	1.01 (active)
COC(=O)c1cc(NC(=O)c2cc(OC)c(OC)cc2[N+](=O)[O-])cc(C(=O)OC)c1	0.99 ± 0.1	1.03 ± 0.057	0.913 ± 0.074	0.999 ± 0.063	1.59 ± 0.19	1.22 ± 0.091	1.01 (active)
Cl.OC(CCCN1CCCCC1)(c1ccccc1)c1ccccc1	0.856 ± 0.037	0.895 ± 0.088	0.982 ± 0.061	1.63 ± 0.092	1.1 ± 0.3	1.08 ± 0.47	0.998 (active)
